# Records with an inconclusive call do not appear. The source made the active and inactive calls.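 Rule for the calls, unless noted: active = viability at or below 27.92% in each of two runs, the all-compound median minus 4 SD; inconclusive = no clear call, values can overlap the other calls; inactive = the rest.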
# Experiments:
# [1] = Her2 expression decrease, cell viability multiplex – SKBR3 breast tumor cells, AlphaScreen, ATP viability, primary screen (AID 461;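 active = Her2 level under about 52% in both replicate screens, with viability over 70% of control, limit read from the data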;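 for Her2 level: lower value means less Her2 protein in the cells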;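 for viability: percent of carrier control wells set as 100% viability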); details: SKBR3 Her2 protein level, 18-24 h, measured here: SKBR3 viability, ATP luminescence, at 10 µM
# [2] = target: Receptor tyrosine-protein kinase erbB-2 (Homo sapiens) (UniProt P04626); experiment: as above; details: 18-24 h, at 10 µM, stronger effect = lower value
# [3] = reduced viability of SK-BR-3 breast cancer cells – cell-based, 24 h, human, pilot screen (AID 572;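 active = viability at or below 10% of carrier control in both of two separate runs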;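 note: compound exposure lasted between 18 and 24 h rather than exactly 24 h; 100% = carrier-treated control wells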); details: SK-BR-3 viability, CellTiter-Glo luminescence, at 10 µM, stronger effect = lower value
# [4] = HUVEC growth inhibition – cell-based, human, primary screen (AID 575;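 active = viability at or below 30% in both replicate assays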;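 note: 100% = median of untreated cell wells with 0.1% DMSO on each plate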); details: HUVEC proliferation, CellTiter-Glo luminescence, 72 h; at 10 µM; stronger effect = lower value
# [5] = H69AR cell proliferation blockers – human, duplicate replicates, primary screen (AID 580;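 active = viability at or under a set limit in both replicates, limit being median viability minus 3 SD, cut at about 48% in these data, passing the limit was not always enough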;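 note: 100% = mean luminescence of untreated wells and 0% = no signal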); details: H69AR lung tumor cells viability, ATP luminescence, 72 h; at 10 µM; stronger effect = lower value
# [6] = MRP1 drug-resistance reversers in H69AR cells – cell-based, doxorubicin co-treatment, pilot screen (AID 601;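 active = viability loss from added drug above about 55%, and viability with drug at most 40%, in both replicates, limit read from the data, passing the limit was not always enough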); details: CellTiter-Glo, 72 h, at 10 µM; for differential viability (reversal): stronger effect = higher value
# [7] = yeast transport mutant growth inhibition pilot in 384-well plates, post-Golgi transport modulator project (AID 636; in the data active = inhibition above about 31%); details: absorbance 615 nm, about 18 h, stronger effect = higher value
# [8] = growth suppression of yeast trafficking mutant, preliminary HTS, modulators of trafficking downstream of Golgi apparatus project, 1536-format plate, OD 615 nm (AID 637; in the data active = inhibition above about 30%); details: yeast transport mutant growth, absorbance 615 nm, 18 h; stronger effect = higher value
# [9] = S. cerevisiae growth inhibition in permissive medium (OD615), pilot counter-assay for S. cerevisiae lifespan shortening project, permissive growth control (AID 705;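 active = growth inhibition above 25% in both replicates, a cutoff set 3 SD above the mean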); details: OD615, 24 h, at 10 µM, stronger effect = higher value
# [10] = S. cerevisiae growth inhibition in restrictive medium, OD615, pilot screen, restrictive growth control, yeast lifespan reduction project (AID 706;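 active = growth inhibition above a set limit, 3 SD over mean compound inhibition, in both replicates, cut at about 43% in these data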;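 note: modified DeaD lifespan yeast strain shifted to restrictive glucose medium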); details: OD615, 48 h, at 10 µM, stronger effect = higher value
# [11] = doxorubicin toxicity protection in MRP-1 cells – H69AR cells, CellTiter-Glo, duplicate, MRP-1 activator project, pilot screen (AID 807;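 active = viability increase at or above a cutoff of the median across tested compounds plus 3 SD, cut at about 8.5% in these data, passing the limit was not always enough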;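 note: compound pretreatment 18-22 h then 72 h combined with doxorubicin; 0% = doxorubicin alone and 100% = vehicle without doxorubicin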); details: H69AR viability with doxorubicin, CellTiter-Glo luminescence; at 10 µM; stronger effect = higher value
# [12] = viability of HCT116 without oncogenic beta-catenin – human colon tumor cells, pilot screen (AID 823;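 active = cell viability at or below a set limit in both duplicate runs, the limit being the all-compound median minus 4 SD, cut at about 23% in these data, passing the limit was not always enough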;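 note: 0% = wells killed by 20 µM Hyamine and 100% = untreated DMSO cell wells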); details: HCT116 beta-catenin knockout viability, CellTiter-Glo, 60 h; at 10 µM; stronger effect = lower value
# [13] = viability of PTEN-null HCT116 cells – cell-based, HCT116 clonal line, CellTiter-Glo, pilot screen (AID 824); details: HCT116 PTEN-deleted viability, 60 h, at 10 µM, stronger effect = lower value;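 note: 0% = 20 µM Hyamine control and 100% = vehicle cell control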
# [14] = RAM pathway blockade in budding yeast – dse1pr::URA3 reporter, 5-FOA selection, pilot screen (AID 869;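 active = inhibition over a set limit, the all-compound mean plus 3 SD, in both replicate runs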;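 note: 0% = DMSO wells with no growth and 100% = 10 µM 1-NA-PP1 with full growth; RAM network block rescues cells from 5-FOA so hits raise OD615 growth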); details: S. cerevisiae dse1pr::URA3 5-FOA growth, OD615, 2 d; at 10 µM; stronger effect = higher value; strain carries analog-sensitive mutant Cbk1 kinase
# [15] = RAM signaling pathway blockade in yeast – S. cerevisiae, Pdr1DBD-CYC8 efflux-inhibited sensitized strain, primary screen (AID 1298;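 active = RAM network inhibition above 8.4% in each of two replicates, 3 SD over the compound average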;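 note: 0% = DMSO untreated cells without growth and 100% = 10 µM 1-NA-PP1 full growth; higher means more yeast growth rescued from 5-FOA killing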); details: S. cerevisiae cbk1-as DSE1-URA3 strain, 5-FOA growth OD615, 2 d; at 50 µM; stronger effect = higher value
# [16] = H69AR cells + 2 uM doxorubicin, measured here: viability with 2 uM doxorubicin, stronger effect = lower value
# [17] = H69AR cells, compound alone cytotoxicity
# Receptor tyrosine-protein kinase erbB-2 (Homo sapiens), sequence (P04626 whole entry, looked up): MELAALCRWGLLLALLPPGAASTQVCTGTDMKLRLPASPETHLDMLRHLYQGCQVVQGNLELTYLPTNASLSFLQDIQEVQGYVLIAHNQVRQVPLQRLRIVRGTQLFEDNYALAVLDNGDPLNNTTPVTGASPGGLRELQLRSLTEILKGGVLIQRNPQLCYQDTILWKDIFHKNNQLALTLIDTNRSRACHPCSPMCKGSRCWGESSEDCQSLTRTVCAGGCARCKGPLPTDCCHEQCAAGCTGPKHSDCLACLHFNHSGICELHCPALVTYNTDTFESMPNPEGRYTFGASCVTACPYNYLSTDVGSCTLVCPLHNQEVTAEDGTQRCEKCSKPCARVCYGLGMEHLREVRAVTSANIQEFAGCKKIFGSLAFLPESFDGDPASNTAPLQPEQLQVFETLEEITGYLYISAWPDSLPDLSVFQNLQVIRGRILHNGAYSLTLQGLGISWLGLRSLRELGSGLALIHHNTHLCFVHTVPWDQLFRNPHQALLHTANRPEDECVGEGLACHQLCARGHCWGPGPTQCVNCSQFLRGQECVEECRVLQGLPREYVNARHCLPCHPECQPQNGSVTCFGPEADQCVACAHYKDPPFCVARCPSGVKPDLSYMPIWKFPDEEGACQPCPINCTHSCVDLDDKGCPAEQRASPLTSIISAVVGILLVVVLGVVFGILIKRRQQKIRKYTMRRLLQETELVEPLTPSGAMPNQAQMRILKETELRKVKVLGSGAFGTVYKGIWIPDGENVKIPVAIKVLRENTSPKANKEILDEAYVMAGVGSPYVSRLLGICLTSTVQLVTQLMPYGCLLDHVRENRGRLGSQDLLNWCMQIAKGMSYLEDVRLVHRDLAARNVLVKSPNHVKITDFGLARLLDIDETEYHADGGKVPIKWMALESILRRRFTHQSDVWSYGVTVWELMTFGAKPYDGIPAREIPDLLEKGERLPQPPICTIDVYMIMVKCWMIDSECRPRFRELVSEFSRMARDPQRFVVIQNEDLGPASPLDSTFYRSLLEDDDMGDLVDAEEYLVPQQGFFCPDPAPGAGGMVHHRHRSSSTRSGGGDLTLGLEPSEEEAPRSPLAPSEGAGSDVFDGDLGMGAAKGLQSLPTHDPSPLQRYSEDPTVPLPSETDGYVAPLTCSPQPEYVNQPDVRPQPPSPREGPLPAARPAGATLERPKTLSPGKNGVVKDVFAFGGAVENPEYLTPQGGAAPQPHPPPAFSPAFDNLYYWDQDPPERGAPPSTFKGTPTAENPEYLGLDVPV
SMILES,viability [1] [%],Her2 level [2],viability [3],viability [4],viability [5],differential viability (reversal) ([6]; H69AR cells + 2 uM doxorubicin),"viability [6, 16] [%]","viability [6, 17] [%]",inhibition [7],inhibition [8],growth inhibition [9],growth inhibition [10],viability increase [11],viability [12],viability [13],inhibition [14],RAM network inhibition [15]
C/C=C/Cn1c(SCCCc2ccccc2)nc2c1c(=O)[nH]c(=O)n2C,89.5,72% (inactive),89.5% (inactive),61.2% (inactive),69.6% (inactive),0.835% (inactive),68.8,69.6,1.07% (inactive),3.61% (inactive),-15.3% (inactive),1.29% (inactive),-3.52% (inactive),66.8% (inactive),52.6% (inactive),1.32% (inactive),9.17% (inactive)
CCc1cc(=O)n2[nH]c(C)c(-c3ccccc3OC)c2n1,80.5,106% (inactive),80.5% (inactive),91.3% (inactive),100% (inactive),5.22% (inactive),95,100,0.13% (inactive),-6.83% (inactive),-1.09% (inactive),0.365% (inactive),-3.04% (inactive),98.6% (inactive),105% (inactive),2.31% (inactive),1.78% (inactive)
Cn1c(NC(=O)c2ccccc2NC(=O)C(C)(C)C)nc2ccccc21,95,116% (inactive),95% (inactive),62.8% (inactive),60.6% (inactive),-16.9% (inactive),77.5,60.6,-1.73% (inactive),2.33% (inactive),3.42% (inactive),8.1% (inactive),-2.36% (inactive),47.1% (inactive),55.1% (inactive),-0.01% (inactive),1.74% (inactive)
COCCNC(=O)C(C)N(c1ccc(Oc2ccccc2)cc1)S(C)(=O)=O (stereo not drawn),112,95.5% (inactive),112% (inactive),102% (inactive),96.5% (inactive),7.53% (inactive),89,96.5,-0.65% (inactive),3.44% (inactive),-4.62% (inactive),4.17% (inactive),-0.82% (inactive),90.7% (inactive),91.6% (inactive),-0.1% (inactive),3.42% (inactive)
CC1CCCCN1CCNC(=O)C1CCN(S(=O)(=O)c2cccc3cccnc23)CC1 (stereo not drawn),97,96.5% (inactive),97% (inactive),112% (inactive),100% (inactive),4.43% (inactive),95.8,100,-2.53% (inactive),-2.46% (inactive),8.94% (inactive),-2.71% (inactive),-3.57% (inactive),101% (inactive),97.9% (inactive),2.46% (inactive),6.99% (inactive)
Cc1cc(NC(=O)CS(=O)(=O)c2cn(Cc3cccc(F)c3)c3ccccc23)no1,124,75.5% (inactive),124% (inactive),69.7% (inactive),92.7% (inactive),3.98% (inactive),88.7,92.7,-6.62% (inactive),-4.67% (inactive),-5.79% (inactive),-24.3% (inactive),-1.03% (inactive),65.8% (inactive),72.2% (inactive),1.3% (inactive),5.39% (inactive)
COc1ccccc1CNC(=O)C1CCCN(S(=O)(=O)c2cccc3cccnc23)C1 (stereo not drawn),92.5,98.5% (inactive),92.5% (inactive),111% (inactive),92% (inactive),-0.39% (inactive),92.3,92,-4.53% (inactive),-2.17% (inactive),-5.17% (inactive),-12.7% (inactive),-3.42% (inactive),90.6% (inactive),91.6% (inactive),3.08% (inactive),6.37% (inactive)
Cc1cccc(NC(=O)c2ccccc2O)c1C,60,75.5% (inactive),60% (inactive),59.2% (inactive),93.3% (inactive),4.91% (inactive),88.4,93.3,-5.95% (inactive),-3.61% (inactive),2.66% (inactive),1.19% (inactive),-1.89% (inactive),86.5% (inactive),86.3% (inactive),1.33% (inactive),2.03% (inactive)
CCOC(=O)C1=C(C)NC(=O)NC1c1ccc(OCCO)c(OC)c1 (stereo not drawn),92.5,85% (inactive),92.5% (inactive),96.6% (inactive),92.1% (inactive),-1.96% (inactive),94.1,92.1,-6.08% (inactive),-2.3% (inactive),1.63% (inactive),1.81% (inactive),-1.65% (inactive),102% (inactive),100% (inactive),1.9% (inactive),-1.29% (inactive)

# Reference: PubChem BioAssay
